Experimental findings from the supplement of paper PMC13094657 are described below.

Where a name gives a salt, the structure may show the parent alone. ± gives the standard deviation of the averaged measurements.

In assay [1] the test system is MDA-MB-231. The experiment in a line: cell viability relative to vehicle unstimulated control (fraction); higher = more viable cells. The settings on record: pre-treatment time: 18 h then 24 h IFNg/TNF.
The subject of assay [2] is MDA-MB-231. The experiment in a line: kynurenine production, fold change vs DMSO IFNg/TNF control; higher = more kynurenine produced (less inhibition). As to conditions: pre-treatment time: 18 h then 24 h IFNg/TNF. In a few lines: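 Fold change over cytokine-stimulated vehicle wells on the same plate is the measure used for kynurenine production, averaged across duplicate plates in the first screening round. MDA-MB-231 cells, seeded 24 h beforehand at 7 × 10^4/well in 96-well plates, were pre-treated 18 h with each natural product in 0.1% DMSO and stimulated 24 h at 37°C with IFNγ (1 U/ml) and TNF (6.25 ng/ml). Supernatants were read at 492 nm following trichloroacetic acid and p-dimethylaminobenzaldehyde treatment, against 0–100 μM standards.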
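Wherever cell viability relative to vehicle unstimulated control is given: viability of the cells left after supernatant collection, read with Deep Blue dye added for 4 h, as absorbance at 570 nm minus 600 nm.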

For `C[C@H]1[C@H](C)CC[C@]2(CO)CC[C@]3(C)C(=CC[C@@H]4[C@@]5(C)CC[C@H](O)C(C)(C)[C@@H]5CC[C@]43C)[C@H]12` [Uvaol] (compound dose: 10 uM), the cell viability in assay [1] came to 1.03 ± 0.14. For the same molecule, the kynurenine production in assay [2] came to 0.98 ± 0.3.
`CC(=O)OC1C2C(OC(=O)c3ccccc3)C(C)CC2(OC(C)=O)C(=O)C(C)=CC2C(CCC13CO3)C2(C)C` (configuration not stated) [Euphorbia factor L25] (compound dose: 10 uM): the cell viability in assay [1] amounted to 1.057 ± 0.0038. Also, the kynurenine production in assay [2] came out at 0.911 ± 0.07.
The corresponding values for `CC(C)=CCC/C(C)=C/C=O` [Citral] (compound dose: 10 uM) are 0.922 ± 0.019 and 0.864 ± 0.074.
Taken in the same sequence, the figures for `CC(C)C1=C[C@H]2[C@@H](CC[C@]2(C)O)[C@](C)(O)CC1` [Alismoxide] (compound dose: 10 uM) were 1.01 ± 0.018 and 0.714 ± 0.17.
For the molecule `COC(=O)C1=CC[C@@]23CC[C@@H]([C@@](C)(/C=C/C=C(\C)C(=O)O)OC2=O)[C@@]3(O)CC1` [Pseudolaric Acid C] (compound dose: 10 uM), in assay [1], the cell viability was 0.927 ± 0.094. Moreover, in assay [2], the kynurenine production stood at 1.23 ± 0.051.
Turning to `C=C1C[C@@]23CC[C@H]4[C@@](C)(CCC[C@@]4(C)C(=O)O)[C@@H]2CC[C@]1(O)C3` [Steviol] (compound dose: 10 uM), the cell viability in assay [1] is 1.1 ± 0.014. Besides, the kynurenine production in assay [2] amounted to 0.964 ± 0.38.
Regarding `C[n+]1cccc(C(=O)[O-])c1` [Trigonelline hydrochloride] (compound dose: 10 uM), the cell viability in assay [1] was 0.913. For the same molecule, in assay [2], the kynurenine production came to 0.906 ± 0.16.
The corresponding values for `COc1cc2cc3c4c(cc5c(c4c2cc1OC)OCO5)CCN3C` [Dehydrodicentrine] (compound dose: 10 uM) are 0.946 ± 0.021 and 0.807 ± 0.12.
Regarding `CC(C)=CCC[C@@H](C)CC=O` [Citronellal] (compound dose: 10 uM), the cell viability in assay [1] stood at 1.067 ± 0.0084. Besides, the kynurenine production in assay [2] is 1.22 ± 0.043.
The corresponding values for `CC(C)=CCC[C@](C)(O)[C@H]1CC[C@]2(C)[C@@H]1[C@H](O)C[C@@H]1[C@@]3(C)CC[C@H](O[C@@H]4O[C@H](CO)[C@@H](O)[C@H](O)[C@H]4O[C@@H]4O[C@H](CO)[C@@H](O)[C@H](O)[C@H]4O)C(C)(C)[C@@H]3CC[C@]12C` [20(S)-Ginsenoside Rg3] (compound dose: 10 uM) are 1 ± 0.046 and 0.969 ± 0.28.
The corresponding values for `CC1=CC[C@@H](C(C)(C)O)CC1` [(-)-α-terpineol] (compound dose: 10 uM) are 0.979 ± 0.044 and 0.913 ± 0.057.
For the molecule `C=C1CC[C@@H]2[C@](C)(COC(=O)CCC(=O)O)[C@H](OC(=O)CCC(=O)O)CC[C@@]2(C)[C@@H]1/C=C/C1=CCOC1=O` [Kalii Dehydrographolidi Succinas] (compound dose: 2 uM), in assay [1], the cell viability stood at 1.08 ± 0.13. Besides, the kynurenine production in assay [2] is 1.2675 ± 0.00049.
The corresponding values for `COC(=O)C1=CO[C@@H](O[C@@H]2O[C@H](CO)[C@@H](O)[C@H](O)[C@H]2O)[C@@H]2[C@@H](C)CC(=O)[C@]12O` [Hastatoside] (compound dose: 10 uM) are 0.981 ± 0.017 and 0.797 ± 0.12.
The corresponding values for `CC(CCC(OC1OC(CO)C(O)C(O)C1OC1OC(CO)C(O)C(O)C1O)C(C)(C)O)C1CCC2(C)C3CC=C4C(CCC(O)C4(C)C)C3(C)C(O)CC12C` (configuration not stated) [Mogroside II-A] (compound dose: 10 uM) are 1.05 ± 0.069 and 0.693 ± 0.08.
The corresponding values for `CC1=CCC(C(C)C)=CC1` [γ-Terpinene] (compound dose: 10 uM) are 1.07 ± 0.036 and 0.75 ± 0.53.
For `CC(C)=CCC[C@@H](C)CC=O` [(R)-(+)-Citronellal] (compound dose: 10 uM), the cell viability in assay [1] stood at 1.07 ± 0.035. The kynurenine production in assay [2] was found to be 1.44 ± 0.056.
Taken in the same sequence, the figures for `C=C1CCC[C@]2(C)CC[C@@H](C(C)(C)O)C[C@@H]12` [Beta-Eudesmol] (compound dose: 10 uM) were 1.077 ± 0.0077 and 0.904 ± 0.14.
The corresponding values for `C=C1CC/C=C(\C)CC[C@@H]2[C@@H]1CC2(C)C` [β-Caryophyllene] (compound dose: 10 uM) are 0.9919 ± 0.0069 and 0.844 ± 0.19.
Taken in the same sequence, the figures for `O=c1cc(-c2ccc(O)cc2)oc2cc(O)cc(O)c12` [Apigenin] (compound dose: 10 uM) were 0.96 ± 0.053 and 0.806 ± 0.026.
With `C[C@@H]1CC[C@H]2C(C)(C)[C@H]3C[C@@]12CC[C@@]3(C)O` [Cedrol] (compound dose: 10 uM), the cell viability in assay [1] stood at 0.977 ± 0.06. Also, the kynurenine production in assay [2] worked out at 1.06 ± 0.019.
The corresponding values for `C/C1=C\C(=O)c2c(C)coc2C/C(C)=C/CC1` [Furanodienone] (compound dose: 10 uM) are 0.949 ± 0.065 and 0.759 ± 0.13.
In the case of `CC(CCC(OC1OC(CO)C(O)C(O)C1OC1OC(CO)C(O)C(O)C1O)C(C)(C)O)C1CCC2(C)C3CC=C4C(CCC(OC5OC(CO)C(O)C(O)C5O)C4(C)C)C3(C)C(O)CC12C` (configuration not stated) [Mogroside III-E] (compound dose: 10 uM), the cell viability in assay [1] is 1.08 ± 0.013. In addition, in assay [2], the kynurenine production was found to be 0.996 ± 0.3.
On to `CC(=O)OC/C=C(C)/C=C/C=C(C)/C=C/C1=C(C)CCCC1(C)C` [Retinyl acetate] (compound dose: 10 uM), for which, in assay [1], the cell viability came to 0.9487 ± 0.0087. Moreover, the kynurenine production in assay [2] was determined as 0.753 ± 0.084.
Taken in the same sequence, the figures for `C[C@@H]1CC[C@H]2[C@@H](C)C(=O)O[C@@H]3O[C@@]4(C)CC[C@@H]1[C@]32O4` [Deoxyartemisinin] (compound dose: 10 uM) were 1.28 ± 0.3 and 0.8521 ± 0.0034.
The corresponding values for `C[C@H]1[C@H](C)CC[C@]2(C(=O)O)CC[C@]3(C)C(=CC[C@@H]4[C@@]5(C)CCC(=O)C(C)(C)[C@@H]5CC[C@]43C)[C@H]12` [Ursonic acid] (compound dose: 10 uM) are 0.9233 ± 0.0046 and 0.733 ± 0.12.
Take `O=C(O)C1=CO[C@@H](O[C@@H]2O[C@H](CO)[C@@H](O)[C@H](O)[C@H]2O)[C@H]2[C@@H]1C=C[C@]2(O)CO` [Monotropein] (compound dose: 10 uM): the cell viability in assay [1] was 0.866 ± 0.046. Besides, in assay [2], the kynurenine production was 0.846 ± 0.13.
Regarding `CC1OC(OC2C(CO)OC(OCC3OC(OC(=O)C45CCC(C)(C)CC4C4=CCC6C7(C)CCC(OC8OCC(O)C(O)C8O)C(C)(CO)C7CCC6(C)C4(C)CC5)C(O)C(O)C3O)C(O)C2O)C(O)C(O)C1O` (configuration not stated) [Hederacoside D] (compound dose: 10 uM), in assay [1], the cell viability was 0.923 ± 0.067. For the same molecule, in assay [2], the kynurenine production came to 0.851 ± 0.16.
Take `CC(=O)OCC1=COC(OC(C)=O)C2C(C)CCC12` (configuration not stated) [Teucrein] (compound dose: 10 uM): the cell viability in assay [1] is 0.889 ± 0.026. Further, the kynurenine production in assay [2] was 0.842 ± 0.086.
Taken in the same sequence, the figures for `C=C1CC[C@@H]2[C@](C)(CO)[C@H](O)CC[C@@]2(C)[C@@H]1C/C=C1/C(=O)OC[C@H]1O` [Andrographolide] (compound dose: 10 uM) were 0.98 ± 0.018 and 0.534 ± 0.15.
The corresponding values for `CC(CC(=O)C[C@@H](C)[C@H]1CC(=O)[C@@]2(C)C3=C(C(=O)[C@@H](O)[C@]12C)[C@@]1(C)CC[C@H](O)C(C)(C)[C@@H]1C[C@@H]3O)C(=O)O` (some centres not stated) [Ganoderic acid G] (compound dose: 10 uM) are 1.1 ± 0.058 and 0.973 ± 0.16.
The corresponding values for `C[C@H](CC[C@@H](O)C(C)(C)O)[C@H]1CC[C@@]2(C)[C@@H]3CC=C4[C@@H](CC[C@H](O)C4(C)C)[C@]3(C)[C@H](O)C[C@]12C` [Mogrol] (compound dose: 10 uM) are 0.939 ± 0.051 and 0.905 ± 0.15.
As to `CC(=O)O[C@H]1CC(=O)OC(C)(C)[C@@H]2CC(=O)[C@]3(C)[C@H](CC[C@@]4(C)[C@@H](c5ccoc5)OC(=O)[C@H]5O[C@]543)[C@@]12C` [Nomilin] (compound dose: 10 uM), in assay [1], the cell viability was 1.03 ± 0.023. Further, the kynurenine production in assay [2] was 0.942 ± 0.087.
The corresponding values for `CC1(C)[C@@H](O)CC[C@]2(C)[C@H]3CC=C4[C@@H]5C[C@@]6(C)C[C@H](OC6=O)[C@]5(C)CC[C@@]4(C)[C@]3(C)CC[C@@H]12` [Wilforlide A] (compound dose: 2 uM) are 0.877 ± 0.047 and 0.834 ± 0.13.
As for `C[C@H](CC(=O)C[C@@H](C)[C@H]1C[C@H](O)[C@@]2(C)C3=C(C(=O)C[C@]12C)[C@@]1(C)CCC(=O)C(C)(C)[C@@H]1C[C@@H]3O)C(=O)O` [Ganoderic acid A] (compound dose: 10 uM), the cell viability in assay [1] stood at 0.889 ± 0.073. The kynurenine production in assay [2] worked out at 0.857 ± 0.073.
The corresponding values for `O=C(OCC1=C[C@@H](O)[C@@H]2C=CO[C@@H](O[C@@H]3O[C@H](CO)[C@@H](O)[C@H](O)[C@H]3O)[C@H]12)c1ccc(O)cc1` [Agnuside] (compound dose: 10 uM) are 1.08 ± 0.039 and 0.864 ± 0.17.
Taken in the same sequence, the figures for `C[C@@H]1O[C@@H](O[C@H]2[C@H](Oc3cc(O)c4c(c3)O[C@H](c3ccc(O)cc3)CC4=O)O[C@H](CO)[C@@H](O)[C@@H]2O)[C@H](O)[C@H](O)[C@H]1O` [Naringin] (compound dose: 10 uM) were 1.02 ± 0.015 and 1.15 ± 0.036.
Taken in the same sequence, the figures for `C=C1[C@H](OC(=O)/C=C(\C)CC)C[C@@H](C(C)C)[C@@H]2[C@@H]([C@@H](C)OC(C)=O)C(=O)C[C@@H]12` [Tussilagone] (compound dose: 10 uM) were 1.01 ± 0.034 and 1.0216 ± 0.00014.
As to `CC1(C)CCC[C@](C)([C@H]2CC[C@]3(C)[C@@H]2[C@H](O)C[C@@H]2[C@@]4(C)CC[C@H](O)C(C)(C)[C@@H]4CC[C@]23C)O1` [Panaxadiol] (compound dose: 10 uM), the cell viability in assay [1] worked out at 1.04 ± 0.013. Besides, in assay [2], the kynurenine production came out at 0.719 ± 0.088.
`CC(C)=CCC[C@](C)(O)[C@H]1CC[C@]2(C)[C@@H]1[C@H](O)C[C@@H]1[C@@]3(C)CC[C@H](O)C(C)(C)[C@@H]3[C@@H](O[C@@H]3O[C@H](CO)[C@@H](O)[C@H](O)[C@H]3O[C@@H]3O[C@@H](C)[C@H](O)[C@@H](O)[C@H]3O)C[C@]12C` [Ginsenoside Rg2] (compound dose: 10 uM): in assay [1], the cell viability turned out to be 1.01 ± 0.095. Further, the kynurenine production in assay [2] is 0.974 ± 0.061.
Taken in the same sequence, the figures for `CCCCCCCCCCCCCC(=O)O[C@@]12[C@H](O)[C@@H](C)[C@@]3(O)[C@@H](C=C(CO)C[C@]4(O)C(=O)C(C)=C[C@@H]34)[C@H]1C2(C)C` [Phorbol 13-myristate] (compound dose: 10 uM) were 1.03 ± 0.065 and 0.635 ± 0.081.
The corresponding values for `C[C@@H]1CC[C@]2(C(=O)O[C@@H]3O[C@H](CO)[C@@H](O)[C@H](O)[C@H]3O)CC[C@]3(C)C(=CC[C@@H]4[C@@]5(C)CC[C@H](O)[C@](C)(C(=O)O)[C@@H]5CC[C@]43C)[C@@H]2[C@]1(C)O` [Ilexsaponin A] (compound dose: 10 uM) are 1.02 ± 0.016 and 0.883 ± 0.013.
